TEAD-YAP inh: TEAD-YAP interaction inhibition, primary screen, TEAD-YAP interaction inhibitor project, luminescence, HEK-TIYL cells | TEAD-Gal4/YAP UAS-luciferase luminescence | inhibition, % at 9.12 µM | hit rate 1.4% among 640,000 | AID 1259422, 2018; in the data active means inhibition above about 32%;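 further: 0% = median of test compound wells and 100% = reference inhibitor wells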
FBW7 act: FBW7 E3 ligase activators, primary screen, biochemical, AlphaScreen, human; F-box/WD repeat-containing protein 7 (Homo sapiens), Q969H0; AlphaScreen FBW7–phospho-cyclin E peptide binding, activator screen; normalized activity (activation), % at 26.1 µM; hit rate 0.13% among 650,000; AID 1259310, 2017; in the data active means normalized activity above about 1.9%;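 further: purified mutant Fbw7 with reduced substrate affinity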
MITF primary: MITF inhibitors, primary screen, biochemical, AlphaScreen, human; Microphthalmia-associated transcription factor (Homo sapiens), O75030; AlphaScreen MITF homodimerization, bead proximity signal; inhibition, % at 2.6 µM; hit rate 0.91% among 650,000; in the data active means inhibition above about 50%;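 further: 0% = vehicle wells with protein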
Target sequence (O75030 whole entry, looked up): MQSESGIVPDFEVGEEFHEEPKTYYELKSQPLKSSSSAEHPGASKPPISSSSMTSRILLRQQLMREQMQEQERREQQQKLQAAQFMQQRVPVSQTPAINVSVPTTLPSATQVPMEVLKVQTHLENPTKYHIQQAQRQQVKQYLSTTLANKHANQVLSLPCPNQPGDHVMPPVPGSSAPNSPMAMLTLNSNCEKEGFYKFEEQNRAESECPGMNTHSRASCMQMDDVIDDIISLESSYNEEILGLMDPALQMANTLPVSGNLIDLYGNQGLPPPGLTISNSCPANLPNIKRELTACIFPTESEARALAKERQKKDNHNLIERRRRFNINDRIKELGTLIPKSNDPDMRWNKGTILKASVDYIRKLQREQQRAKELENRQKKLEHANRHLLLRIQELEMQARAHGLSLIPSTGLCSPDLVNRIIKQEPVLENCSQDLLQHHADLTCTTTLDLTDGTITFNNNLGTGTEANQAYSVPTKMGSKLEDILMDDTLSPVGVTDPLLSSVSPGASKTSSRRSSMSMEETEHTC
GPR151 activ: activators of human GPR151, primary screen, cell-based, PathHunter beta-arrestin, luminescence; G-protein coupled receptor 151 (Homo sapiens), Q8TDV0; PathHunter beta-arrestin GPR151 cells; activation, % at 11.2 µM; AID 1508602, 2020; hit rate 1% among 650,000; in the data active means activation above about 4.9%;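 further: 0% = median of compound wells and 100% = cells with positive control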
MITF inh conf: MITF inhibitors, retest of hits, confirmation, biochemical, AlphaScreen, triplicate | AID 1259372, 2018 | inhibition, % at 2.6 µM | AlphaScreen MITF homodimerization, biotin/His-MITF beads | shares compounds with MITF primary | hit rate 16% among 4,700;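 active means inhibition above a cutoff derived from the DMSO control wells, cut at about 28% in these data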;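 further: 0% = MITF dimer wells with DMSO only; inhibitors lower the bead chemiluminescence by keeping MITF from dimerizing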
AlphaScreen DR: AlphaScreen optical interference compounds, dose response, counter-screen, biochemical, HTS | shares compounds with MITF primary | AlphaScreen optical interference counterscreen, cell-free | IC50, µM | hit rate 6% among 480 | AID 1259373, 2018; call rule not given here
AS interf ctr: AlphaScreen optical interference compounds, counter-screen for MITF inhibitor project, biochemical, triplicate | inhibition, % at 2.6 µM | shares compounds with MITF primary | LysRS AlphaScreen counterscreen, signal interference | AID 1259376, 2018 | hit rate 7.6% among 4,700;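 active means inhibition above a cutoff derived from the DMSO control wells, cut at about 30% in these data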
Starred values were filed as active, the others as inactive; nt = not tested or not shown. An excerpt weighted towards active compounds, which were near 3.5% of everything screened.

SMILES	TEAD-YAP inh	FBW7 act	MITF primary	GPR151 activ	MITF inh conf	AS interf ctr	others
CCOC(=O)/C=C/C(=O)Nc1sc(C)c(C)c1C(N)=O	11	0	15	0	nt	nt
Cc1ccc(-c2cnn3c(N4CCCCC4CCO)ccnc23)cc1C (configuration not stated)	7	0	3	0	nt	nt
COC(=O)N(C)Cc1nc2ccccc2n1CC(=O)N1CCOCC1	12	0	9	1	nt	nt
COc1ccc(CN2CCN(Cc3ccccc3Cl)CC2)cc1OC	0	0	71*	1	11	22
CCNCC(=O)c1[nH]c(C)c(C(C)=O)c1C	6	0	51*	0	-4	-4
CCOC(=O)CCN(Cc1ccccc1Cl)S(=O)(=O)c1cccc(Cl)c1	-6	0	0	0	nt	nt
CCC(C)OC(=O)C1=C(C)NC2=C(C(=O)CC(c3ccccc3)C2)C1c1cc(OC)c(OC)cc1Br (configuration not stated)	0	0	63*	0	14	17
Cc1cc(OCC(=O)Nc2ccc(-c3nc4cc(C(C)C)ccc4o3)cc2)cc(C)c1Cl	6	0	20	-1	nt	nt
COc1ccc([N+](=O)[O-])cc1NC(=O)C(C)OC(=O)C(C)N1C(=O)c2ccccc2C1=O (configuration not stated)	1	0	7	2	nt	nt
Oc1ccc(-c2csc(NCc3ccccc3)n2)cc1O	-82	0	26	0	nt	nt
CC(C)(C)OC(=O)NCCCC1=CC2=CC(=O)C(C)(OC(=O)CCc3ccccc3)C(=O)C2=CO1 (configuration not stated)	nt	0	-2	2	nt	nt
CN(C)c1ccc(C(=O)n2nnc3ccccc32)cc1	0	0	61*	0	2	9
O=C1CCCN1CCn1cnc2c(Nc3ccc4c(c3)OCO4)nc(N3CCN(c4ccccn4)CC3)nc21	19	0	76*	-1	4	10
COc1cccc(C(=O)N2CCC(N3CC(C)CC(C)C3)CC2)c1 (configuration not stated)	1	0	61*	1	1	3
Cc1nc2n(C)c3ccccc3n2c1C(=O)NN	54*	2	95*	0	1	2
c1ccc(C2CCC(N3CCN(Cc4ccco4)CC3)CC2)cc1 (configuration not stated)	-9	0	67*	0	4	6
O=[N+]([O-])c1cccc(CN2CCN(C3CCCC3)CC2)c1	3	0	76*	0	18	13
NC(=O)COc1ccc2c(C(F)(F)F)cc(=O)oc2c1	12	0	54*	-1	-23	15
O=C(c1cccnc1)N1CCN(Cc2cccc(F)c2)CC1	10	0	75*	-1	15	12
COc1cc(CN2CCN(C(=O)CC(C)C)CC2)cc(OC)c1	2	0	53*	0	11	10
O=[N+]([O-])c1cccc(CN2CCC(N3CCCCCC3)CC2)c1	1	1	67*	3	2	6
Cc1ccc(-n2c(C34CC5CC(CC(C5)C3)C4)cn3c4c(=O)n(C)c(=O)n(C)c4nc23)cc1	9	0	7	1	nt	nt
CCOC(=O)c1cnn(-c2ccccc2Cl)c1CNCCNC(C)=O	1	0	83*	-1	1	-3
O=C1C2CCCN2C(=O)N1c1ccc(Br)cc1 (configuration not stated)	-8	0	51*	0	10	16
CCOC(=O)C1=C(C)N=c2s/c(=C/c3ccc(Cl)cc3Cl)c(=O)n2C1c1ccc(C)cc1 (configuration not stated)	4	0	63*	1	-11	-11
SMILES	TEAD-YAP inh	FBW7 act	MITF primary	GPR151 activ	MITF inh conf	AS interf ctr	others
OC(CNCc1ccccn1)c1ccccc1 (configuration not stated)	-9	-1	54*	0	7	43*
CCN(CCN(C)C)Cc1cccc(OCc2ccccc2)c1	6	0	61*	0	-10	-4
N#C/C(=C(/O)CCl)c1nc(C23CC4CC(CC(C4)C2)C3)cs1	10	0	13	-2	nt	nt
COc1ccc(OCCN2CCN(S(=O)(=O)c3ccc4c(c3)OCCO4)CC2)cc1	-6	0	85*	-1	7	16
CN1[C@@H](C(=O)Nc2cc(Cl)ccc2O)C[C@@H](c2cccs2)NS1(=O)=O	14	0	70*	0	9	6
CC(=O)C1=C(O)C(=O)N(c2nc3ccccc3s2)C1c1ccccc1F (configuration not stated)	-77	0	15	1	nt	nt
COc1cc(CN2CCN(C(=O)c3ccncc3)CC2)cc(OC)c1OC	0	0	72*	0	3	-6
CC1=C(NCCc2ccccc2)CCC1=O	6	1	61*	1	14	9
O=C(O)c1ccc(CS(=O)(=O)c2ccccc2)o1	6	-1	56*	0	74*	14	AlphaScreen DR=>6.5
COCCNCCOc1ccccc1C(C)C	4	0	58*	1	17	42*
CCOC(=O)c1ccc(NC(=O)CN2C(=O)C3C4C=CC(C4)C3C2=O)cc1 (configuration not stated)	-8	0	25	-2	nt	nt
CCc1cc(CC)c2c(=O)c3ccccc3sc2c1	3	0	8	-1	nt	nt
O=C(O)COc1ccc(/C=N/NC(=O)c2cccc(Cl)c2)cc1	-32	0	-5	-3	nt	nt
Cc1nc(C#N)c(N/N=C/C=C/c2ccccc2)o1	-66	0	10	-2	nt	nt
Fc1ccc(CN2CCN(Cc3ccco3)CC2)cc1	4	0	70*	-1	-10	-2
COc1cc(/C=C2\C(=O)Oc3ccc4c(C)cc(=O)oc4c32)cc(OC)c1OC	-3	0	5	0	nt	nt
Cc1nn(-c2ccc(F)cc2)c(Cl)c1/C=N/NC(=S)NCCN1CCOCC1	-11	0	3	-1	nt	nt
c1ccc(CNc2nc(Nc3cccnc3)nc3nc[nH]c23)cc1	15	0	-9	3	nt	nt
CNC(=O)c1cc(Cl)c(OC)c(OC)c1	6	0	6	0	nt	nt
COc1cc(N2CCOCC2)ccc1Nc1cc(NC(C)(C)c2ccccc2)c(C(F)(F)F)cn1	-1	0	58*	-2	44*	17	AlphaScreen DR=>6.5
Cc1cccc(-n2c(C)cc(=O)cc2C)c1C	13	0	11	0	nt	nt
CCOC(=O)N1CCC(N2C(=O)c3ccccc3C2Nc2ccccc2C(=O)OC)CC1 (configuration not stated)	2	0	62*	-1	3	13
COc1ccc(CN2CCN(C3CC4CCC3C4)CC2)cc1OC (configuration not stated)	14	0	63*	0	-16	0
Cc1ccc2nc(-c3cc(Cl)c(N)c(Cl)c3)sc2c1	-47	0	3	-1	nt	nt
